From PubChem BioAssay
A number with no mark means an inactive call.

Each compound was assayed on XIP peptide (Xip251-270) binding (assay: XIP fragment 251-270 binding compounds – biochemical, small-molecule microarray, fluorescence 635/667 nm, 0.1 µg/mL protein, primary screen (AID 1182)). Conditions: fluorescent protein binding, 635 nm, higher = more signal, called active from +8 up or from −8 down.
In the case of `CCOC(=O)[C@H](CC(C)C)NC(=O)CCC1CC(OC(=O)NCc2ccc3c(c2)OCO3)CC2(CCCC(COC(=O)NCCc3ccc(Cl)cc3)O2)O1` (some centres not stated), the composite z-score is reported as -0.0891. `C=CC[C@@H]1C=C[C@H](Oc2ccc(C)cc2)[C@@H](COC(=O)NCc2cccc3ccccc23)O1` gave a composite z-score of -0.405. In the case of `CCCCOC(OCCCC)C(O)CSc1ccc2ccccc2c1` (configuration not stated), the composite z-score is reported as 0.115. In the case of `COC(=O)CC=C[C@@H](C)[C@@H](C=NOC[C@@H](O)[C@H]1O[C@@H]2OC(C)(C)O[C@@H]2[C@H]1O)OC`, the composite z-score is reported as -0.33. Work on `C[C@@H](c1ccccc1)N1C(=O)[C@H]2[C@H]3[C@H](O)[C@H](O)CC(=NNC(=O)OCc4ccccc4)[C@@H]3CC[C@H]2C1=O` yielded a composite z-score of 0.101. In the case of `COc1ccc(O[C@H]2C=C[C@@H](c3ccccc3)O[C@@H]2CON=C(C)CCN2CCCc3nc(C)c(C)cc32)cc1`, the composite z-score is reported as 0.301. With `O=C1C=C[C@@H](O)[C@@H]2[C@@H]3C(=O)N(C4CCCCC4)C(=O)[C@@H]3CC[C@@H]12` the composite z-score was 0.386.
